Results published in the supplement of paper PMC10127200.
Counter-ions that a name gives are not always drawn.

How the values were obtained:
Assay in all cases: Euclidean distance of Cell Painting phenotypic profile (signed KS, 77 features) to DMSO centroid (dimensionless distance); 5 or 10 uM (library dependent); higher = stronger phenotypic change vs DMSO (phenoactivity)
Conditions in all cases: 48 h
786-O = test system: 786-O
How it was run: (§1)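 Five cancer lines, together with a healthy fibroblast line, received library compounds for 48 h at a library-dependent 10 or 5 uM and 0.1% DMSO final. Harmony then derived 77 features from confocal 20X images (9 fields/well) of the stained cells, scoring each as a signed Kolmogorov-Smirnov statistic against same-plate vehicle wells. After plate-position correction, correlation weighting and replicate averaging at the top dose, phenoactivity was taken as each profile's Euclidean distance to the median vehicle profile.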

A549 = test system: A549
How it was run: as §1

DU145 = test system: DU145
How it was run: as §1

FB = test system: FB
How it was run: as §1

HEPG2 = test system: HEPG2
How it was run: as §1

OVCAR4 = test system: OVCAR4
How it was run: as §1

Compound | Euclidean distance (786-O) | Euclidean distance (A549) | Euclidean distance (DU145) | Euclidean distance (FB) | Euclidean distance (HEPG2) | Euclidean distance (OVCAR4)
O=C1CC2(CCCC2)CC(=O)N1CCCCN1CCN(c2ncccn2)CC1 [Buspirone HCl] | 0.547 | 0.965 | 0.869 | 0.994 | 0.61 | 1.32
CC1=C(/C=C/C(C)=C/C=C/C(C)=C/CO)C(C)(C)CCC1 [Vitamin A] | 0.784 | 1.06 | 0.821 | 1.61 | 0.745 | 1.33
O=C(NC1CCNCC1)c1n[nH]cc1NC(=O)c1c(Cl)cccc1Cl | 3.37 | 3.2 | 2.81 | 4.13 | 2.47 | 3.69
CN(C)CCCN1c2ccccc2CCc2ccc(Cl)cc21 [Clomipramine HCl] | 1.08 | 0.845 | 1.4 | 1.93 | 1.92 | 1.77
Oc1ccc(C2CNCCc3c2cc(O)c(O)c3Cl)cc1 (stereo not drawn) [Fenoldopam mesylate] | 1.43 | 1.07 | 0.768 | 0.976 | 1.19 | 0.867
N[C@@H]1c2cccnc2[C@H](OC(=O)N2CCC(n3c(=O)[nH]c4ncccc43)CC2)CC[C@H]1c1cccc(F)c1F | 1.04 | 0.68 | 0.986 | 1.29 | 0.768 | 1.31
Oc1nc(-c2ccc(C(F)(F)F)cc2)nc2c1CSCC2 | 0.915 | 1.5 | 1.11 | 0.913 | 0.766 | 1.15
O=c1c(O)c(-c2cc(O)c(O)c(O)c2)oc2cc(O)cc(O)c12 [Myricetin] | 0.872 | 2.24 | 2.15 | 1.76 | 1.1 | 2.1
N#C/C(=C1/SC[C@@H](c2ccc(Cl)cc2Cl)S1)n1ccnc1 [Luliconazole] | 1.47 | 1.03 | 0.686 | 1.08 | 0.589 | 1.1
Cc1onc(-c2ccccc2)c1C(=O)N[C@@H]1C(=O)N2[C@@H]1SC(C)(C)[C@@H]2C(=O)O [Oxacillin sodium monohydrate] | 1.39 | 1.09 | 1.47 | 1.11 | 0.665 | 1.37
O=C(Nc1ccc(-c2ccnc(Nc3ccc(N4CCOCC4)cc3)n2)cc1)C1CCCN1 (stereo not drawn) | 0.834 | 1.49 | 1.24 | 1.52 | 1.48 | 0.844
c1ccc(-c2nn3c(c2-c2ccnc4cc(OCCN5CCOCC5)ccc24)CCC3)nc1 | 1.44 | 0.959 | 1.42 | 1.75 | 1.45 | 0.876
CN(C)CCC=C1c2ccccc2C=Cc2ccccc21 [Cyclobenzaprine HCl] | 1.1 | 1.26 | 1.14 | 1.88 | 1.52 | 1.16
C[C@H]1O[C@H](O[C@H]2[C@H](O)[C@@H](O)[C@@H](O[C@H]3[C@H](O)[C@@H](O)C(O)O[C@@H]3CO)O[C@@H]2CO)[C@H](O)[C@@H](O)[C@@H]1N[C@H]1C=C(CO)[C@@H](O)[C@H](O)[C@H]1O (stereo partly drawn) [Acarbose] | 1.5 | 1.91 | 1.47 | 1.59 | 0.847 | 1.46
CCc1cc(Nc2nccc(-c3c(-c4ccc(OC)c(C(=O)Nc5c(F)cccc5F)c4)nc4ccccn34)n2)c(OC)cc1N1CCC(N2CCN(S(C)(=O)=O)CC2)CC1 | 1.24 | 1.6 | 1.12 | 0.954 | 1.11 | 1.26
C[C@@H](O[C@H]1OCCN(Cc2nn(P(=O)(O)O)c(=O)[nH]2)[C@H]1c1ccc(F)cc1)c1cc(C(F)(F)F)cc(C(F)(F)F)c1 [Fosaprepitant dimeglumine salt] | 1.86 | 1.37 | 1.18 | 1.21 | 1.4 | 0.995
CC(C)CN(C[C@@H](OP(=O)(O)O)[C@H](Cc1ccccc1)NC(=O)O[C@H]1CCOC1)S(=O)(=O)c1ccc(N)cc1 [Fosamprenavir calcium salt] | 1.44 | 0.901 | 1.21 | 0.737 | 0.527 | 1.41
COc1c(N2C[C@@H]3CCCN[C@@H]3C2)c(F)cc2c(=O)c(C(=O)O)cn(C3CC3)c12 [Moxifloxacin] | 1.32 | 0.519 | 0.919 | 1.06 | 0.804 | 0.918
COc1cc2c(Oc3ccc4[nH]c(C)cc4c3F)ccnc2cc1OCC1(N)CC1 [Anlotinib (AL3818) dihydrochloride] | 3.26 | 3.7 | 2.73 | 3.46 | 3.11 | 3.17
CC(=O)/N=c1/sc(S(N)(=O)=O)nn1C [Methazolamide] | 1.32 | 0.988 | 0.818 | 0.885 | 0.858 | 1.5
C[C@]12C=CC(=O)C=C1CC[C@@H]1[C@@H]2[C@@H](O)C[C@@]2(C)[C@H]1CC[C@]2(O)C(=O)CO [Prednisolone] | 1.51 | 2.15 | 2.31 | 1.67 | 2.12 | 2.19
N#Cc1ccc2[nH]c(O)c(-c3ccc(CN4CCOCC4)cn3)c2c1 | 3.45 | 2.98 | 2.02 | 1.79 | 1.72 | 3.02
Nc1nc(CC(=O)Nc2ccc(CCNC[C@H](O)c3ccccc3)cc2)cs1 [Mirabegron] | 0.989 | 1.17 | 1.1 | 1.21 | 0.802 | 1.68
COc1c(C)c(C(=O)c2ccc(N)c(C(=O)O)c2)n2ccccc12 | 0.838 | 1.03 | 0.919 | 1.47 | 0.969 | 1.32

Compound | Euclidean distance (786-O) | Euclidean distance (A549) | Euclidean distance (DU145) | Euclidean distance (FB) | Euclidean distance (HEPG2) | Euclidean distance (OVCAR4)
OC[C@H]1O[C@@H](OCCc2ccc(O)cc2)[C@H](O)[C@@H](O)[C@@H]1O [Salidroside] | 1.05 | 0.737 | 0.796 | 0.815 | 0.763 | 1.5
O=C1CCc2ccc(OCCCCN3CCN(c4cccc(Cl)c4Cl)CC3)cc2N1 [Aripiprazole] | 1.08 | 0.975 | 0.573 | 0.979 | 0.512 | 1.21
S=P(N1CC1)(N1CC1)N1CC1 [Thiotepa] | 2.52 | 3.76 | 2.03 | 2.35 | 2.68 | 3.07
CN1CC2c3ccccc3Oc3ccc(Cl)cc3C2C1 (stereo not drawn) [Asenapine maleate] | 1.69 | 0.991 | 2.6 | 1.59 | 1.28 | 1.51
CC1(C)S[C@@H]2[C@H](NC(=O)[C@H](N)c3ccccc3)C(=O)N2[C@H]1C(=O)OCOC(=O)[C@@H]1N2C(=O)C[C@H]2S(=O)(=O)C1(C)C [Sultamicillin] | 1.46 | 0.999 | 0.805 | 1.26 | 0.611 | 1.28
O=C1NC(=O)/C(=C/c2cccc(C(F)(F)F)c2)S1 | 1.83 | 1.41 | 0.82 | 1.49 | 0.755 | 0.797
C[C@@H](c1ncncc1F)[C@](O)(Cn1cncn1)c1ccc(F)cc1F [Voriconazole] | 1.9 | 1.17 | 0.9 | 1.01 | 0.988 | 1.25
CCN(CC)Cc1cc(Nc2ccnc3cc(Cl)ccc23)ccc1O [Amodiaquine] | 2.2 | 2.16 | 1.37 | 3.19 | 2.51 | 2.02
Cc1ccc(C(=O)c2ccc(CC(=O)O)n2C)cc1 [Tolmetin] | 1.07 | 0.65 | 0.844 | 1.14 | 0.964 | 0.922
CC(=O)Oc1cc2c(s1)CCN(C(C(=O)C1CC1)c1ccccc1F)C2 (stereo not drawn) [Prasugrel Hydrochloride] | 0.877 | 0.726 | 0.888 | 0.495 | 0.448 | 0.803
O=C1OCCN1/N=C/c1ccc([N+](=O)[O-])o1 [Furazolidone] | 1.14 | 1.26 | 1.02 | 1.13 | 0.999 | 1.09
CN(C)N(C)C(=O)[C@@]1(Cc2ccccc2)CCCN(C(=O)[C@@H](Cc2c[nH]c3ccccc23)NC(=O)C(C)(C)N)C1 [Anamorelin] | 1.33 | 0.796 | 0.841 | 1.59 | 0.82 | 0.802
Cc1nnc(SCC2=C(C(=O)O)N3C(=O)[C@@H](NC(=O)Cn4cnnn4)[C@H]3SC2)s1 [Cefazolin Sodium] | 0.929 | 0.587 | 0.958 | 0.961 | 1.06 | 1.27
O=C(Nc1nc2cccc(-c3ccc(CN4CCS(=O)(=O)CC4)cc3)n2n1)C1CC1 [Filgotinib (GLPG0634)] | 0.844 | 0.922 | 1.29 | 1.45 | 2.21 | 1.22
O=C(O)c1ccc(-n2nc(-c3ccccc3O)nc2-c2ccccc2O)cc1 [Deferasirox] | 2.29 | 2.01 | 1.82 | 2.5 | 1.64 | 1.99
N[C@H](C(=O)O)[C@H](O)c1ccc(O)c(O)c1 [Droxidopa] | 0.967 | 0.876 | 0.724 | 0.744 | 1.01 | 0.873
CC(C)(C)NS(=O)(=O)c1cncc(-c2cc(F)c3nc(N)nn3c2)c1 | 0.676 | 0.836 | 1.2 | 1.61 | 0.94 | 1.09
Cc1c(Cc2ccc3ccccc3n2)c2cc(F)ccc2n1CC(=O)O | 1.27 | 1.14 | 0.888 | 1.16 | 2.13 | 1.52
CC[C@H](C)[C@@H]1NC(=O)[C@H](Cc2ccc(O)cc2)NC(=O)[C@@H](N)CSSC[C@@H](C(=O)N2CCC[C@H]2C(=O)N[C@@H](CC(C)C)C(=O)NCC(N)=O)NC(=O)[C@H](CC(N)=O)NC(=O)[C@H](CCC(N)=O)NC1=O [Oxytocin (Syntocinon)] | 1.83 | 1.77 | 0.912 | 1.41 | 0.745 | 0.928
COc1cccc(-c2cc(=O)c3ccccc3o2)c1N | 1.16 | 1.4 | 0.841 | 0.911 | 1.94 | 0.844
CC(C)(C)C(=O)Oc1ccc(S(=O)(=O)Nc2ccccc2C(=O)NCC(=O)O)cc1 [Sivelestat sodium tetrahydrate] | 0.925 | 0.568 | 1.32 | 1.57 | 0.892 | 1.28
C=CC1=C(C(=O)O)N2C(=O)[C@@H](NC(=O)/C(=N\OCC(=O)O)c3csc(N)n3)[C@H]2SC1 [Cefixime] | 1.35 | 0.916 | 0.778 | 1.38 | 0.6 | 1.73
NC(=O)OCC(COC(N)=O)c1ccccc1 [Felbamate] | 1.13 | 0.883 | 0.57 | 1.58 | 0.405 | 0.882
Cc1ccccc1C(=O)Nc1ccc(C(=O)N2CCCC(N(C)C)c3ccccc32)cc1 (stereo not drawn) [Mozavaptan] | 0.843 | 0.928 | 1.17 | 0.813 | 0.445 | 0.913
